Data as given in PubChem BioAssay (EPA / NIEHS).
The source made the active and inactive calls. The calls were made as follows: active = hit-call score of the fitted dose curve at least 0.9, where 1 is the maximum; inactive = score below 0.9.

These compounds were tested on Monokine induced gamma interferon (MIG), CXCL9 (gene 4283) (assay: BSK_3C_MIG: BioMAP Diversity Plus: 3C Assay for Monokine induced gamma interferon (MIG) Biomarker Activity (AID 2283021;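 as to AC50: MIG protein level measured by immunoassay in the treated endothelial cultures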)). Conditions: primary human endothelial cells (HUVEC); actives raise or lower the signal.
Procedure: BSK_3C is a cell-based, multiplexed-readout assay that uses umbilical vein endothelium, a human vascular primary cell, with measurements taken at 24 hours after chemical dosing in a 96-well plate.BSK_3C_MIG is an assay component measured in the BSK_3C assay. It measures MIG antibody related to regulation of gene expression using ELISA technology.Data from the assay component BSK_3C_MIG was analyzed into 1 assay endpoint. This assay endpoint, BSK_3C_MIG, was analyzed with bidirectional fitting relative to DMSO as the negative control and baseline of activity. Using a type of binding reporter, gain or loss-of-signal activity can be used to understand changes in the signaling as they relate to the gene CXCL9. Furthermore, this assay endpoint can be referred to as a primary readout, because this assay has produced multiple assay endpoints where this one serves a signaling function. To generalize the intended target to other relatable targets, this assay endpoint is annotated to the cytokine intended target family, where the subfamily is chemotactic factor.
The levels of cell surface (or secreted, indicated by the prefix "s") biomarker endpoints were measured by ELISA. Overt cytotoxicity to cells in confluent adherent cultures (all systems other than the BT system) was assessed by measuring total protein levels using sulforhodamine B (SRB) staining in parallel cultures at the time of biomarker measurements, indicated as SRB endpoints. For proliferation assays for adherent cell types, individual cell types are cultured at sub-confluence and relative cell numbers quantified by SRB staining at time points optimized for each system (48 h: 3C and CASM3C systems; 72 h: BT and HDF3CGF systems; 96 h: SAg system). SRB was performed by staining cells with 0.1% SRB after fixation with 10% TCA and reading wells at 560 nm.Viability and proliferation of PBMC (T cells) was quantified by Alamar Blue reduction for the SAg and BT systems. For PBMC viability (referred to as PBMC Cytotoxicity within the assay endpoint names), cells were plated (75,000/well in a 96-well plate) and then chemical samples added for 1 h before addition of activators, SEB and TSST-1 (20 ng/mL final concentration each). Cells were incubated for 90 h. Then, Alamar Blue (20 uL/well) (Invitrogen, Cat DAL1100) was added for 6 h, and the plates were read with a fluorescence microplate reader at 546/580 nm (excitation/emission). For PBMC proliferation, cells were plated and activated as above but incubated for only 16 h prior to addition of Alamar Blue. Plates were read after 6 h.
`CCCCCCCCCC(=O)O` was tested, and the outcome was “inactive”. With `O=C(O)c1ccccc1C(=O)OCc1ccccc1` the outcome was “inactive”. For `CCCCCCCCCCCO`, the outcome was “inactive”. For `CCCCOC(=O)CC(CC(=O)OCCCC)(OC(C)=O)C(=O)OCCCC`, the outcome was “inactive”. For `CCCCCCCCOC(=O)c1cc(O)c(O)c(O)c1`, the AC50 was 39.3 µM (active). In the case of `COCC(C)OCC(C)OCC(C)O` (stereo not given), the outcome is reported as “inactive”. With `COc1cccc([C@H](O)C2CCN(CCc3ccc(F)cc3)CC2)c1OC` the outcome was “inactive”. With `CC(=O)N1CCN(c2ccc(OC[C@H]3CO[C@](Cn4ccnc4)(c4ccc(Cl)cc4Cl)O3)cc2)CC1` the AC50 was 34.5 µM (active). For `CCCCCCCCN(C)CCCCCCCC`, the outcome was “inactive”. For `Cc1ncc(CO)c(CO)c1O`, the outcome was “inactive”. With `O=C=NCCCCCCN=C=O` the outcome was “inactive”. In the case of `O=C(O)Cn1c(=O)n(Cc2ccc(Br)cc2F)c(=O)c2ccc(Cl)cc21`, the outcome is reported as “inactive”. With `CCCCCCCC[Si](OCC)(OCC)OCC` the outcome was “inactive”. With `CCOC(=O)O[C@H](C)OC(=O)c1ccc2c(c1)cc(C(=O)NC1CCN(C(C)C)CC1)n2Cc1cc(-c2ccc(Cl)s2)on1` the AC50 was 8.78 µM (active). With `Cc1oc2c(NC(=O)c3c(Cl)cccc3Cl)cccc2c1C(C)(C)O` the outcome was “inactive”. With `C[C@]12CC[C@@H]3c4ccc(O)cc4CC[C@H]3[C@@H]1CC[C@H]2O` the outcome was “inactive”. In the case of `O=c1[nH]sc2ccccc12`, the AC50 is reported as 28.9 µM (active). In the case of `CCCOC(=O)c1cc(O)c(O)c(O)c1`, the outcome is reported as “inactive”. For `c1ccc(C[n+]2cccc3ccccc32)cc1`, the outcome was “inactive”. With `CO[C@H]1/C=C/O[C@@]2(C)Oc3c(C)c(O)c4c(O)c(c(/C=N/N5CCN(C)CC5)c(O)c4c3C2=O)NC(=O)/C(C)=C\C=C\[C@H](C)[C@H](O)[C@@H](C)[C@@H](O)[C@@H](C)[C@H](OC(C)=O)[C@@H]1C` the outcome was “inactive”. With `Cc1cc2c(cc1C(F)(F)F)N(C(=O)Nc1ccc(Oc3cccnc3C)nc1)CC2` the outcome was “inactive”. `Clc1cc(Cl)c2c(c1)N=C1CCCCCN1C2` was tested, and the outcome was “inactive”. With `c1ccc2n[nH]nc2c1` the outcome was “inactive”. In the case of `Cc1cccc2ccccc12`, the outcome is reported as “inactive”. In the case of `CN(C[C@@H](CC[N+]12CCC(C3CCCCC3)(CC1)CC2)c1ccc(Cl)c(Cl)c1)C(=O)c1cc(C(F)(F)F)cc(C(F)(F)F)c1`, the AC50 is reported as 33.6 µM (active). `OCCO` was tested, and the outcome was “inactive”. `O=c1ccc2ccccc2o1` was tested, and the outcome was “inactive”. For `Cc1occc1C(=O)Nc1ccc(C(=O)N2CCC(F)(F)/C(=C\C(=O)N3CCC(N4CCCCC4)CC3)c3ccccc32)cc1`, the outcome was “inactive”. `CCCCCc1ccc(N)cc1` was tested, and the outcome was “inactive”. `CN1C(=O)N(c2ccccc2Br)Cc2cnc(Nc3ccc4c(c3)OCC(CO)O4)nc21` (stereo not given) was tested, and the AC50 was 25.3 µM (active). In the case of `CCN(CC)C(=O)c1cc(S(=O)(=O)Cc2ccccc2)c(N2CCC(c3ccccc3)CC2)cc1N(CC)CCN(C)C`, the AC50 is reported as 29.9 µM (active). With `CC[C@@H]1C[C@H](N(Cc2cc(C(F)(F)F)cc(C(F)(F)F)c2)C(C)=O)c2cc(C(F)(F)F)ccc2N1C(=O)OC(C)C` the outcome was “inactive”. For `COc1cc(C(=O)NC2CCN(C)CC2)ccc1Nc1ncc2c(n1)N(C1CCCC1)CC(F)(F)C(=O)N2C`, the AC50 was 19.2 µM (active). For `O=C1O[C@H]([C@@H](O)CO)C(O)=C1O`, the outcome was “inactive”. With `CCCCCCCCCCCC[N+](C)(C)C` the AC50 was 29.4 µM (active). For `CCN(Cc1cccc(S(=O)(=O)O)c1)c1ccc(C(=C2C=CC(=[N+](CC)Cc3cccc(S(=O)(=O)O)c3)C=C2)c2ccccc2S(=O)(=O)[O-])cc1`, the outcome was “inactive”. With `CC1=CC(=O)/C(=C(/C)O)C(=O)O1` the outcome was “inactive”. In the case of `NCc1cccc(C2CCN(C(=O)c3ccc(C#Cc4ccccc4F)o3)CC2)c1`, the AC50 is reported as 36.2 µM (active). In the case of `O=C(O)c1ccccc1-n1cc(C(=O)O)c(=O)c2cc(Nc3c(F)cc(F)cc3Cl)c(Cl)cc21`, the outcome is reported as “inactive”. With `C[C@]12CC[C@@H]3c4ccc(O)cc4CC[C@H]3[C@@H]1CCC2=O` the outcome was “inactive”.
